# Measurements from PubChem BioAssay (NCI).
# The panel holds about 83,000 compounds, 20% with a hit somewhere; the sample as a whole holds those more often.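 Negative percent growth values reflect cell death: -40 means 40% of the cells present at the start died, and -100 means all died.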 Unmarked numbers belong to inactive results. Active and inactive are the calls of the source. The calls were made as follows: active = growth percent below 10; inactive = the rest.
# Experiments:
# Assay in all cases: NCI-60 one-dose screen, 48 h (100 = growth as untreated, 0 = no growth, -100 = all killed)
# Details in all cases: 10 µM unless noted
# SR leukemia = system: SR leukemia
# RPMI-8226 leukemia = system: RPMI-8226 leukemia
# OVCAR-8 ovarian = system: OVCAR-8 ovarian
# OVCAR-5 ovarian = system: OVCAR-5 ovarian
# OVCAR-4 ovarian = system: OVCAR-4 ovarian
# SK-OV-3 ovarian = system: SK-OV-3 ovarian
# IGROV1 ovarian = system: IGROV1 ovarian
# OVCAR-3 ovarian = system: OVCAR-3 ovarian
# NCI/ADR-RES ovarian = system: NCI/ADR-RES ovarian
# T-47D breast = system: T-47D breast
# BT-549 breast = system: BT-549 breast
# MDA-MB-435 melanoma = system: MDA-MB-435 melanoma
# SW-620 colon = system: SW-620 colon
# MCF7 breast = system: MCF7 breast
# HCT-116 colon = system: HCT-116 colon
# HCC-2998 colon = system: HCC-2998 colon
# KM12 colon = system: KM12 colon
# HS 578T breast = system: HS 578T breast
Compound,growth (SR leukemia),growth (RPMI-8226 leukemia) [%],growth (OVCAR-8 ovarian) [%],growth (OVCAR-5 ovarian) [%],growth (OVCAR-4 ovarian),growth (SK-OV-3 ovarian) [%],growth (IGROV1 ovarian),growth (OVCAR-3 ovarian),growth (NCI/ADR-RES ovarian),growth (T-47D breast) [%],growth (BT-549 breast),growth (MDA-MB-435 melanoma),growth (SW-620 colon) [%],growth (MCF7 breast),growth (HCT-116 colon),growth (HCC-2998 colon),growth (KM12 colon),growth (HS 578T breast)
COc1c2occc2c(OC)c2c(=O)c(-c3cc(-c4ccc(F)cc4)c(C#N)c(N)n3)c(C)oc12,15.5%,27.3,49.1,91.9,19.4%,56.5,21.3%,15.2%,68.2%,30.7,63.7%,63.1%,42.3,13.4%,9.9% (active),69.3%,46.2%,
CCC1=CCC[C@@]2(C)CCC[C@@]3(C)CCCC(C)(C)[C@]1([O-])[O+]32,112%,97.9,104,104,85.1%,107,105%,111%,106%,,101%,103%,101,,102%,104%,110%,92.8%
CO[C@H]1NC(=O)N(S(=O)(=O)c2ccc(Cl)cc2)[C@@H]1OC,93.9%,96.1,106,111,108%,102,124%,108%,110%,105,108%,97.3%,,99.4%,110%,110%,103%,100%
O=C(O)Cc1cccc(=O)c(O)c1C(=O)O,103%,88.8,105,96.4,117%,107,110%,114%,117%,,102%,109%,106,100%,,106%,104%,112%
Clc1ccccc1-c1nc2ccccc2[nH]1,116%,74,106,54.4,96.9%,103,108%,102%,-4.71% (active),89.3,,103%,94.6,82.8%,78.6%,70.9%,,113%
COc1cc2c(c(OC)c1OC)-c1ccc(N)c(=O)cc1[C@@H](NC(C)=O)CC2,20%,27.2,16.6,40.5,51%,23.9,1.05% (active),-54.2% (active),75.6%,59.7,-12.6% (active),6.15% (active),,14.9%,1.6% (active),,-20.1% (active),19.6%
Nc1nc(=O)c2ccccc2s1,109%,94.8,121,99.6,125%,104,122%,131%,113%,,101%,102%,,103%,107%,107%,112%,112%
O=C(NNC(=O)N1c2ccccc2C=Cc2ccccc21)c1ccc2ccccc2c1,87.2%,96.7,94.9,91.3,91.8%,110,102%,101%,93%,87.4,,103%,101,86%,103%,102%,98.6%,101%
COc1ccc(NC(=O)CSc2nc(-c3ccc(OC)c(OC)c3)cc(-c3cc(OC)c(OC)c(OC)c3)n2)cc1,104%,78.2,94.2,99.1,106%,109,122%,114%,98.7%,,95.5%,112%,105,,90.3%,111%,98.4%,90.8%
O=[N+]([O-])c1cc(S(=O)(=O)Oc2ccccc2)ccc1Cl,1.34% (active),17,40.7,66.8,-28.4% (active),102,-78.2% (active),-94.7% (active),46.6%,,30.2%,19.1%,,-64.3% (active),-54.8% (active),-77.9% (active),-71.8% (active),-7.12% (active)
